Hits are enriched below; roughly 7.9% of the tested compounds scored in any of these assays.
KB-3-1 tox – KB-3-1 parental cell cytotoxicity | 400,000 tested, 1.4% active | KB-3-1 viability, CellTiter-Glo ATP luminescence, 72 h | Potency, µM (top dose mostly 46.1 µM), hits mostly cytotoxic; note: % is set by controls: 0 for no effect and ±100 for the full control effect; nearly all actives have a fitted effect of over 60% in size
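Parental KB-3-1 adenocarcinoma cells in phenol-red-free DMEM with 10% FBS were pin-treated with compounds at several concentrations, incubated 72 h at 37 °C, and viability read by CellTiter-Glo luminescence; concentration-effect curves were fitted after normalization.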
KB-V1 cytotox – KB-V1 MDR subline cytotoxicity; AID 1347076; Potency, µM (top dose mostly 46.1 µM), usual class: cytotoxic; KB-V1 MDR cells viability, CellTiter-Glo, 72 h; 400,000 tested, 3.4% active; note: % is set by controls: 0 for no effect and ±100 for the full control effect; nearly all actives have a fitted effect of over 60% in size
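Potencies derive from concentration-effect curves fitted to normalized luminescence (CellTiter-Glo) of KB-V1 cells treated for 72 h at 37 degrees C in phenol-red-free DMEM containing 10% FBS.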
MCF10A rerep – inducers of DNA re-replication in MCF 10A breast cells; MCF 10A DNA re-replication, Hoechst nuclear intensity, 48 h; Potency, µM (titrated, usually from 46.1 µM), for inactives: top-dose activity, positive = re-replication, most hits filed as activators; 350,000 tested, 2.9% active; note: % of control where 0% means no effect; nearly all actives have a fitted effect of over 50% in size
HT1080 IDH1KD tx – kills HT-1080 cells with IDH1 knockdown; Potency, µM (doses to about 46.1 µM), inactives show at the top dose activity, negative = toxicity, actives largely listed as cytotoxic; HT-1080 IDH1 knockdown viability, ATP luminescence, 48 h; 360,000 tested, 2% active;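 note: 0% = DMSO wells and -100% = cell-free medium wells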
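After a 2 h attachment period, IDH1KD HT-1080 cells took pin-transferred compound for 48 h at 37 °C; ATP-based luminescence after 10 min room-temperature reagent incubation reported viability.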
SW480 rereplic – induces DNA re-replication in SW480 colon adenocarcinoma cells; SW480 DNA re-replication, Hoechst DNA content imaging, 48 h; Potency, µM (top dose mostly 46.1 µM), inactives show at the highest dose re-replication activation, actives largely listed as activators; 340,000 tested, 1.8% active; AID 624297; note: % of control where 0% means no effect; nearly all actives have a fitted effect of over 55% in size
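Quantitative HTS format with DMSO vehicle controls; 48 hr drug incubation at 37 C, then 40 min Hoechst staining and scanning imager measurement at 405 nm excitation.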
HT1080NT lethal – kills 2HG-producing HT-1080-NT fibrosarcoma cells; 360,000 tested, 1.6% active; HT-1080-NT fibrosarcoma viability, CellTiter-Glo ATP luminescence, 48 h; Potency, µM (titrated, usually from 46.1 µM), inactives show at the highest dose activity, negative = less viability, most hits filed as cytotoxic;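 note: NT is the 2HG producing partner of a matched IDH1 knockdown line; 0% = DMSO-treated cells and -100% = media-only wells without cells; nearly all actives have a fitted effect of over 55% in size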
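HT-1080-NT fibrosarcoma cells (2HG-overproducing), 750 cells/well in RPMI with 5% FBS, dosed after 2 h and incubated 48 h at 37C. CellTiter-Glo luminescence normalized to DMSO and no-cell wells; concentration-response curves fitted and classed.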
* = called active by the depositor; i = inactive; ? = inconclusive; nt = not tested or not shown; [ ] = another dose, or the depositor's remark. Calls come from the whole dose curve; as a rule, active = well fitted curve in the direction sought with a large enough effect; inconclusive = small, poorly fitted or top-dose-only effect, or another doubt; inactive = no such curve, though single readings can be large; an effect the other way counts as inactive or inconclusive. Potency is the fitted concentration of half-maximal effect.

SMILES	KB-3-1 tox	KB-V1 cytotox	MCF10A rerep	HT1080 IDH1KD tx	SW480 rereplic	HT1080NT lethal
Cc1cc(C2=NNC(=Nc3ccccc3)SC2)c(C)n1C	i	i	4%	-2%	11%	7%
Cc1ccc(NC(=O)c2ccc(NCCCN3CCOCC3)c([N+](=O)[O-])c2)cc1Cl	8.2µM*	23µM*	?	18µM*	?	18µM*
CCc1nnc(NC(=O)c2cnccn2)s1	i	i	18µM*	5%	0%	11%
Cc1ccc(-c2nnc3ccccc3c2C(=O)Nc2ccccc2F)cc1	i	i	nt	nt	nt	nt
COc1ccccc1[C@@H]1C(c2ccccc2)=NN(c2ccc(Br)cc2)[C@H]1C(=O)N1CCOC1=O	i	i	3.3µM*	-7%	?	-5%
O=C(COc1ccc(Br)cc1Cl)N1CCN(c2ncccn2)CC1	i	i	0%	5%	-4%	4%
CN(C)C(=O)COc1ccc2ccc(=O)oc2c1	i	i	1%	0%	-2%	-1%
COC(=O)C1=C(C)N(CCc2ccccc2)C(=O)C1(NS(=O)(=O)c1ccc(NC(C)=O)cc1)C(F)(F)F (stereo not given)	i	i	15µM*	6.3µM*	3.3µM*	10µM*
CC(=O)Nc1ccc(S(=O)(=O)NCc2ccc(C(=O)NCCN(C)Cc3ccccc3)cc2)cc1	i	i	nt	-10%	nt	-15%
c1ccc(CSc2nnc(-c3ccco3)o2)cc1	i	i	23%	15%	12%	20%
CCn1nc(NC(=O)CC(C)C)c2cc3cccc(C)c3nc21	i	i	9.2µM*	9%	21µM*	2%
Clc1ccc(-c2csc(Nc3ccccc3)[n+]2Cc2ccco2)c(Cl)c1	?	?	?	?	-18%	-2%
CCc1ccccc1NC(=O)CC(NCc1ccccc1)C(=O)O (stereo not given)	i	i	-3%	0%	-8%	1%
O=C(/C=C/c1cn(-c2ccccc2)nc1-c1cccnc1)N1CCCC1	i	i	-1%	-13%	-2%	4%
O=C(NC1c2ccccc2-c2ccccc21)c1ccccc1	i	i	-1%	-1%	-7%	-3%
CCCn1nc(C(=O)NC2CCCC2)c2ccccc2c1=O	i	i	-12%	15%	-5%	-8%
CCCCOc1ccc(-c2cn3ccccc3n2)cc1[N+](=O)[O-]	i	?	12µM*	?	26%	-22%
O=c1c2c3c(sc2ncn1/N=C/c1ccc([N+](=O)[O-])o1)CCCC3	21µM*	21µM*	4.1µM*	?	12µM*	?
O=C(C(=O)c1cc(Br)ccc1O)c1cc(Br)ccc1O	23µM*	?	2.6µM*	2.9µM*	?	3.7µM*
COc1ccc(-c2cc(C(=O)N3CCN(c4ncccn4)CC3)c3ccccc3n2)cc1OC	i	i	29%	-2%	8.2µM*	-15%
CCOC(=O)[C@]12CCCC=C1N(Cc1ccc3c(c1)OCO3)C(=O)[C@H](CC(=O)NCc1ccc(OC)c(OC)c1)C2	i	i	nt	8%	nt	3%
COc1cc2nc(C)sc2cc1SC	i	i	1%	8%	-4%	4%
COc1ccc2c(c1)c(C(O)CN1CCN(Cc3ccc4c(c3)OCO4)CC1)c(C)n2C (stereo not given)	?	i	6%	-29%	-6%[9.22 µM]	-27%
CS(=O)(=O)N(CC(=O)NCCSC1CCCCC1)c1ccccc1	i	?	-21%	10%	1%	-4%
COC(=O)c1cc(=O)n(CCc2ccc(OC)c(OC)c2)c(=Nc2ccc(F)c(Cl)c2)s1	?	21µM*	3.3µM*	?	6%	16µM*
SMILES	KB-3-1 tox	KB-V1 cytotox	MCF10A rerep	HT1080 IDH1KD tx	SW480 rereplic	HT1080NT lethal
Cc1cccc(N2CCN(C3(c4ccccc4)C(=O)c4ccccc4C3=O)CC2)c1C	i	i	nt	nt	nt	nt
COc1cccc(/C=N/Nc2ccnc(=O)[nH]2)c1O	4.6µM*	?	?	?	?	?
C/C(=N\Nc1nc2ccccc2[nH]1)c1ccc(C)o1	i	?	8%	-1%	0%	10%
O=C(N/N=C/c1ccc2c(c1)OCO2)c1cc(-c2ccco2)nc2ccccc12	?	?	?	3.7µM*	15µM*	4.1µM*
CC1Cc2cc(-c3csc(NC(=O)Cc4cccs4)n3)ccc2N1S(C)(=O)=O (stereo not given)	3.3µM*	2.6µM*	?	?	2%	-11%
COc1ccc(Cn2c(CCC(=O)Nc3ccccc3)nc3cccnc32)cc1	i	i	29%	?	-1%	-27%
CC12CCC(O)CC1=CCC1C2CCC2(C)C1CCC21CCC(=O)O1 (stereo not given)	?	21µM*	?	2%	-66%	-2%
O=C(Nc1ccc(OC(=O)c2ccco2)cc1)c1ccco1	i	i	-185%[0.0737 µM]	8%	24%	12%
CN1CCN(c2cc(-c3cc(O)c4ncccc4c3)ccn2)CC1	?	i	2%	nt	?	nt
O=c1nccc(N/N=C/c2ccccc2O)[nH]1	6.5µM*	i	8%	?	?	1.2µM*
CCCC(=O)NCCc1nc2ccccc2n1Cc1c(F)cccc1Cl	i	i	nt	nt	nt	nt
Cc1sc2ncnc(SCc3ccco3)c2c1C	i	i	15µM*	-6%	-3%	0%
COc1ccc(-c2cc(C(=O)OCC(=O)c3c(N)n(C)c(=O)n(C)c3=O)c3ccccc3n2)cc1	i	i	9%	12%	-26%	20%
